Inconclusive results are not listed. Entries that show only a call come without a potency. The source made the active and inactive calls. The call rests on the fitted dose curve; in most records, active means well fitted curve in the direction sought with a large enough effect; inconclusive means small, poorly fitted or top-dose-only effect, or another doubt; inactive means no such curve, though single readings can be large; an effect the other way counts as inactive or inconclusive.
Experiments:
[1] = biological target: Cytochrome P450 2C9 (Homo sapiens) (UniProt P11712); assay: qHTS Assay for Inhibitors and Substrates of Cytochrome P450 2C9 (AID 883); further: potency means the concentration at half of the fitted maximal effect; nearly all actives have a fitted effect of over 60% in size
Method in brief: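 Human CYP2C9 (10nM) hydroxylated Luciferin-H (100uM, at its KM) to luciferin in 25mM KPO4. Compound was preincubated 10 min at 37C, then NADPH regeneration started a 60 min reaction at 37C. Luminescence was read after detection reagent, normalized to 57uM sulphaphenazole.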

[2] = Confirmation and Secondary Assay for Modulators of Hemoglobin Beta Chain Splicing at IVS2 705 locus (AID 930);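 further: HeLa cells stably expressing the EGFP-705 splicing reporter; GFP fluorescence per well restored by corrected splicing of the IVS2-705 intron in EGFP; series mostly up to about 46 µM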
Method in brief: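 Stable HeLa line with EGFP disrupted by mutant beta-globin intron 2 (705). Overnight attachment, then 2 days of compound at 37C, 5% CO2. Signal: peak GFP intensity summed over objects 5-250 µm.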

Cytochrome P450 2C9 (Homo sapiens), sequence (P11712 whole entry, looked up): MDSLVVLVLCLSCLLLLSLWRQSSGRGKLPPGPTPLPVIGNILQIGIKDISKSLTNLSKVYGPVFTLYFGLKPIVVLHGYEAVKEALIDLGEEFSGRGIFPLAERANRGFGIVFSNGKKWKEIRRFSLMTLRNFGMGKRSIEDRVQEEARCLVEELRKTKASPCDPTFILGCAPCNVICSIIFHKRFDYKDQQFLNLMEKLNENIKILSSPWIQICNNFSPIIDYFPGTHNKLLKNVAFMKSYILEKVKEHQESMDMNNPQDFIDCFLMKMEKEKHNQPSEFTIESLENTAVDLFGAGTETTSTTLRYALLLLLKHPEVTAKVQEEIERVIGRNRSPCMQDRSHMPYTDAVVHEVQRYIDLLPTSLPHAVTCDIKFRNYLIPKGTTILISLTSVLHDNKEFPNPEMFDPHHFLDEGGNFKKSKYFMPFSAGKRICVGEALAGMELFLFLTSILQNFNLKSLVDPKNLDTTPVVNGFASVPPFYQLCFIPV

Compound | Potency [1] | outcome [2]
COc1ccccc1CCn1c(=O)c(-c2cccs2)nc2cncnc21 | 2510 nM (active) | –
COc1cccc(Cn2c(=O)c(-c3cccs3)nc3cnc(OC)nc32)c1 | 3160 nM (active) | –
COc1cccc(-c2cncnc2NCc2cccs2)c1 | 398 nM (active) | –
c1ncc(-c2ccc3c(c2)OCO3)c(NCCc2cnc[nH]2)n1 | – | inactive
N#Cc1cccc(-c2nc(Nc3ccccc3)c3ccccc3n2)c1 | – | inactive
CN(C)C(=O)c1ccc(-c2nc(N(C)Cc3ccco3)c3ccccc3n2)cc1 | – | inactive
COc1ccc2[nH]cc(CCNc3nc(-c4ccccc4CN(C)C)nc4ccccc34)c2c1 | – | inactive

Reference: PubChem BioAssay (NCATS)
